Source: PubChem BioAssay

Assay: NFkB reporter suppression in cystic fibrosis bronchial cells – cell-based, uHTS hits, panel, cytotoxicity readout, dose response (AID 624344)
Conditions: CF bronchial epithelial cells, PAF-induced NFkB reporter inhibition, with PAF, run 2; at 79 µM (top of the series) unless noted

SMILES | inhibition
CC1(Cc2ccc(Cl)cc2)C(=O)Nc2ccc(-c3cccnc3)cc21 (stereo not given) | 102%
O=C(NCCc1ccccc1)c1coc(=O)c(Br)c1 | 106% [at 39.5 µM]
COc1ccc(-n2c(C)c(C(C)=O)c3cc(O)ccc32)cc1 | 95.2%
O=C1NC(c2cccc3ccccc23)Nc2ccc(Cl)cc21 (stereo not given) | 99.9%
c1ccc2c(c1)Nc1ccncc1S2 | 106%
O=C(Nc1ccccc1N1CCOCC1)c1cc(-c2ccco2)nc2ccccc12 | 95.6%
O=c1c(-c2c(O)cc(O)c3c2O[C@H](c2ccc(O)cc2)CC3)c(-c2ccc(O)cc2)oc2cc(O)cc(O)c12 | 102%
O=C1/C(=C/c2cccnc2)CCc2c1[nH]c1ccccc21 | 109%
CCc1ccc(Nc2n[n+](-c3ccccc3)c(-c3c(Cl)cccc3Cl)s2)cc1 | 101%
CCc1cc(SC#N)cc(C)c1NC(=O)CCl | 99.9%
Cc1nn(-c2ccccc2)c(N2CCCC2)c1/C=N/NC(=O)c1cc(-c2ccccc2)nc2ccccc12 | 80%
O=C(NCCc1ccc(F)cc1)c1coc(=O)c(Br)c1 | 83.4%
COc1ccc(N(CCCN2C(=O)c3cccc4cccc(c34)C2=O)C(=O)c2ccncc2)cc1 | 45.8%
Cc1ccc(N=Cc2cc3c(cc2O)OC(N)=C(C#N)C3c2ccccc2)cc1 (stereo not given) | 60.7%
C=C1C(=O)C2=CC1CCC(=O)C1(C)CCC(OC(C)=O)C(C)(C)C1CC2O (stereo not given) | 107%
COc1ccc(C2=Nn3c(nnc3-c3ccccc3OC)SC2)cc1OC1CCOC1 (stereo not given) | 92.2%
COc1ccc(-n2ncc3c(N4CCN(Cc5ccccc5)CC4)ncnc32)cc1 | 102%
c1cncc(-c2ccc3ncnc(NCc4ccc5c(c4)OCO5)c3c2)c1 | 101%
NC(=O)c1sc2nccc(Nc3ccccc3)c2c1N | 103%
CCC(CO)Oc1cc(NCc2ccc(Cl)cc2Cl)c2ncn(C(C)C)c2c1 (stereo not given) | 109%

SMILES | inhibition
CC(C)[C@H](CO)Nc1nc(NCc2ccc(S(N)(=O)=O)cc2)c2ncn(C(C)C)c2n1 | 110%
C=CCn1cnc2c(c1=O)c1nc3ccccc3nc1n2/N=C/c1cc(OC)c(OC)c(OC)c1 | 102%
O=C1NC(=S)N/C1=C/c1cccnc1 | 103%
c1csc(Cc2nn3c(-c4ccncc4)nnc3s2)c1 | 102%
COc1ccc(-n2c(C)cc3cc(OC(C)=O)ccc32)cc1 | 70.9%
COCCN1Cc2cccc(C(=O)Nc3cccc(-c4nc5ccccc5[nH]4)c3)c2C1=O | 114%
CN(C)CCCN(C(=O)CCSc1ccccc1)c1nc2cc3c(cc2s1)OCO3 | 116%
COc1ccc(-c2cnc3c(NC=O)cc(-c4ccccc4OC)cn23)cc1OC | 102%
Cc1csc(CNc2ncnc3ccc(-c4ccoc4)cc23)c1 | 99.4%
C=CCN1c2ccccc2[C@]23C[C@@H](C(=O)OC)N(C(=O)c4ccc(Br)cc4)C2=NC(C(=O)OC)=C(C(=O)OC)[C@H]13 | 101%
C=C(C)[C@@H]1CC[C@]2(C(=O)O)CC[C@]3(C)[C@H](CC[C@@H]4[C@@]5(C)CC[C@H](O)C(C)(C)[C@@H]5CC[C@]43C)[C@@H]12 | 57.6% [at 19.8 µM]
CCN1CCN(Cc2ccc(NC(=O)c3ccc(C)c(NC(=O)c4ccno4)c3)cc2C(F)(F)F)CC1 | 83.4%
C[C@H](O)[C@@H]1CN2CCc3c([nH]c4ccc(-c5ccc6c(c5)OCO6)cc34)[C@@H]2C[C@@H]1N(C)C(=O)Nc1ccc(F)cc1 | 107%
CC(C)C[C@@H](CN1CCC[C@@H]1CN1C(=S)NC[C@@H]1Cc1ccc(O)cc1)N1C[C@H](Cc2ccc(O)cc2)N(CC2CCCCC2)C1=S | 118%
Cc1nn(-c2cccc(Cl)c2)c2nc(C(F)(F)F)[nH]c(=O)c12 | 79.8%
CCC(=O)c1ccc(O)c(CC=C(C)C)c1 | 97.8%
Nc1nccc(SCc2ccc(Cl)cc2Cl)n1 | 74.1%
CC(C)=CCc1c(O)cc(O)c2c1OC(c1ccc(O)cc1)CC2=O (stereo not given) | 108%
CCOc1ccc(C(C(=O)NC2CCCC2)N(C(=O)c2snc(C(N)=O)c2N)c2cccc(O)c2)cc1 (stereo not given) | 96.6%
Cc1ccc(S(=O)(=O)n2cc(-c3ccccc3)c3ccccc32)cc1 | 108%
